Potency and outcome data for 35 molecules are collected here from PubChem BioAssay (NCATS).

Experiment [1] deals with Zika virus NS2B-NS3 protease (unlinked complex). As to the kind of experiment: Primary screen GU Rhodamine qHTS for Zika virus inhibitors: Unlinked NS2B-NS3 protease assay (AID 1347159). Also: nearly all actives have a fitted effect of over 60% in size. Also: potency is read from the fitted curve at half-maximal effect. Summed up: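 Noncovalent NS2B hydrophilic domain/NS3 protease complex (25 nM final) in 10 mM Tris-HCl pH 8.0, 0.01% Tween 20, preincubated 15 min with compounds (up to 114 microM), then 1.5 microM Rhodamine110 substrate. Fluorescence change over 15 min fitted to 4-parameter Hill.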

The test system of experiment [2] is Zika virus NS2B-NS3 protease (linked construct). Put plainly: Primary screen NINDS Rhodamine qHTS for Zika virus inhibitors (AID 1347160). Also: nearly all actives have a fitted effect of over 55% in size. Also: potency is read from the fitted curve at half-maximal effect. An outline of the steps: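 Purified NS2B-NS3 protease with the NS2B hydrophilic domain joined by a flexible linker (25 nM) in 10 mM Tris-HCl pH 8.0, 0.01% Tween 20, preincubated 15 min at RT with compound; Rhodamine110 peptide substrate 1.5 µM; fluorescence change over 15 min; 4-parameter Hill fit.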

In experiment [3] the target is Lysine-specific demethylase 5B (Homo sapiens) (UniProt Q9UGL1). As to the kind of experiment: Optimization screen for KDM5B Histone Demethylases FDH coupled qHTS against the LOPAC library (AID 1347166). Summed up:
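KDM5BDeltaAP (200nM final) preincubated 10 min with compound, then 12.5uM H3K4Me3, 25uM a-ketoglutarate, ascorbate, Fe(II), NAD+ and FDH added; 50mM HEPES pH 7.5, 0.01% Tween-20. NADH fluorescence (340/450 nm) change over 30 min, room temperature.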

Experiment [4] can be described thus: Confirmatory screen GU Rhodamine qHTS for Zika virus inhibitors qHTS (AID 1347157). Also: nearly all actives have a fitted effect of over 70% in size. Also: potency is read from the fitted curve at half-maximal effect. An outline of the steps: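 In dose–response format, inhibition of unlinked protease (25 nM) was measured with 1.5 microM bis-peptide Rhodamine110 substrate. Aprotinin served as the intraplate control.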
The nature of experiment [5]: Confirmatory screen NINDS Rhodamine qHTS for Zika virus inhibitors (AID 1347161). Also: nearly all actives have a fitted effect of over 60% in size. Also: potency is read from the fitted curve at half-maximal effect. An outline of the steps:
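Kinetic fluorescence (Ex 480 nm, Em 540 nm) over 15 min with 1.5 microM Rhodamine110 peptide and 25 nM linked protease.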

The nature of experiment [6]: ZIKV-mCherry secondary qHTS for Zika virus inhibitors (AID 1347158). Also: top concentration of the series differs between compounds. An outline of the steps:
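After overnight seeding at 37 °C, Vero cells receive compound and then ZIKV-mCherry (MOI 1). Following 48-72 h infection, cells are fixed, counterstained with Hoechst, and imaged; percent infected cells is derived from an mCherry intensity cut-off of 450 RFU.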

In experiment [7] the test system is Zika virus NS2B-NS3 protease (linked). As to the kind of experiment: 384 well plate NINDS AMC confirmatory qHTS for Zika virus inhibitors (AID 1347163). Also: potency is read from the fitted curve at half-maximal effect; nearly all actives have a fitted effect of over 50% in size. As to conditions: Recombinant NS2B-NS3 protease, Ac-VKTGKR-AMC fluorescence. An outline of the steps: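 Linked protease 5/30/60 nM final; cpds up to 1 mM final, ~15 min preinc. Substrate Ac-VKTGKR-AMC 30 microM final. RT, dark, 25 min; FI ex 355/em 460; normalized to no-enzyme/no-inhibitor ctrls.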

The subject of experiment [8] is Zika virus NS2B-NS3 protease (linked construct). As to the kind of experiment: 384 well plate NINDS Rhodamine confirmatory qHTS for Zika virus inhibitors (AID 1347164). Also: potency is read from the fitted curve at half-maximal effect; nearly all actives have a fitted effect of over 65% in size. The conditions noted are these: rhodamine-110 peptide substrate fluorescence. Summed up: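 Fluorescence at 485/538 nm was measured 25 minutes after adding 10 microM Ac-LKRR-Rd substrate, in the dark at room temperature. The protease (5, 30 or 60 nM final) had been preincubated ~15 minutes with compound; aprotinin as control.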

Experiment [9] in a line: Vero cells viability qHTS for Zika virus inhibitors (AID 1347167). Summed up: (§1)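 Compounds were tested in concentration series on cells grown in DMEM containing 4% FBS. After 24 to 48 hours, cellular ATP was measured by luminescence with CellTiter Glo.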
Experiment [10] in a line: HepG2 cells viability qHTS for Zika virus inhibitors (AID 1347168). Also: potency is read from the fitted curve at half-maximal effect. Summed up:
as §1

Structures are written as SMILES. Several values for one entry are separate records, joined by “and”; a condition that tells them apart may be missing. Identical values can stand only once. Records with an inconclusive call do not appear. Activity calls are given as the source filed them. Calls follow the shape of the dose curve; as a rule, active = well fitted curve in the direction sought with a large enough effect; inconclusive = small, poorly fitted or top-dose-only effect, or another doubt; inactive = no such curve, though single readings can be large; an effect the other way counts as inactive or inconclusive.

Chain of Lysine-specific demethylase 5B (Homo sapiens) (Q9UGL1 whole entry, looked up): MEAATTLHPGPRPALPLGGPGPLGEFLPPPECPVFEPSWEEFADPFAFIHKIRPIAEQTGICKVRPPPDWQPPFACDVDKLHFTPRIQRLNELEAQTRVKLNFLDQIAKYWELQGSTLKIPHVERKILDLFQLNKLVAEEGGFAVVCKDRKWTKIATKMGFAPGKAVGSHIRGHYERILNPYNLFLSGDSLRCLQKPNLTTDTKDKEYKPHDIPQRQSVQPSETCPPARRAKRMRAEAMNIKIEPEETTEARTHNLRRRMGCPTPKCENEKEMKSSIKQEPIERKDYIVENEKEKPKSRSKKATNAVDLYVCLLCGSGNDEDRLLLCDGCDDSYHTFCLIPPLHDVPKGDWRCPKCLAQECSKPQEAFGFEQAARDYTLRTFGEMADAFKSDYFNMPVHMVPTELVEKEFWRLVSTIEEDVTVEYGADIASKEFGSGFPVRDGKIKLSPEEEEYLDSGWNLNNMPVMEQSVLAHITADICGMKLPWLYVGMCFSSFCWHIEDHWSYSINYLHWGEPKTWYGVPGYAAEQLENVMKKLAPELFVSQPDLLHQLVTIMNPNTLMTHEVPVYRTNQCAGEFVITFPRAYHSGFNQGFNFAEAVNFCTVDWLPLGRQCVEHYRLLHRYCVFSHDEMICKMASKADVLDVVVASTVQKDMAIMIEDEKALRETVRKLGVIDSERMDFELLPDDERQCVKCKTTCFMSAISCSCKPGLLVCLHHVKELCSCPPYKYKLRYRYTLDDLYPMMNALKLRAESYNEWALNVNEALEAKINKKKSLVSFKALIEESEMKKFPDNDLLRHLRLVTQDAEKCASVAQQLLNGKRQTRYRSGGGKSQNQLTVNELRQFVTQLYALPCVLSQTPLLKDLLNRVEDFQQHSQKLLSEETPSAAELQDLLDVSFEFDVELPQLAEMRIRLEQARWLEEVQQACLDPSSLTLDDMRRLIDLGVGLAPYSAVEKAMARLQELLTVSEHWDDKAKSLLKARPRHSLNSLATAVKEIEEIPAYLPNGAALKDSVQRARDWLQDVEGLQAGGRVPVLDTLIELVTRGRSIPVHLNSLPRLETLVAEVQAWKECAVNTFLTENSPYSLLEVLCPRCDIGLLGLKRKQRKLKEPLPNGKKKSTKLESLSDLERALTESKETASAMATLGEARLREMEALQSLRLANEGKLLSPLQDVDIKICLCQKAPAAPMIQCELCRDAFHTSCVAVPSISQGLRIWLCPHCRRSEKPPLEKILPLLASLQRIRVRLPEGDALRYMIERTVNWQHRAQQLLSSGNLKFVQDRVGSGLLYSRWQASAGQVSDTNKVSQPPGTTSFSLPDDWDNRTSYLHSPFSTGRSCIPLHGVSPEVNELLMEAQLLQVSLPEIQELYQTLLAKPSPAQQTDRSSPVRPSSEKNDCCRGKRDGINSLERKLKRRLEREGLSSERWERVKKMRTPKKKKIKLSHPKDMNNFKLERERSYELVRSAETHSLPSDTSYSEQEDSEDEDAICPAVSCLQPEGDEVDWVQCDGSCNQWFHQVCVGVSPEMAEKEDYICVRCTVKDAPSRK

Turning to `S=C(NC1CCCCC1)N1CCC(c2cnc[nH]2)CC1`, the Potency entry in experiment [1] and in experiment [2] was “inactive” throughout. For the same molecule, the outcome in experiment [3] was inactive.

`CN1CCN(c2ccc([N+](=O)[O-])c3no[n+]([O-])c23)CC1`: the Potency result in experiment [1] and in [2] was “inactive” throughout.

As for `Nc1c(Cl)c(Cl)c(Cl)c(Cl)c1Cl`, the Potency result in [4] and in experiment [5] was “inactive” throughout.

With `Cc1ccccc1-n1c(Cn2ncc3c(N)ncnc32)nc2cccc(C)c2c1=O`, the Potency result in experiment [1] and in experiment [2] was “inactive” in each case.

As to `O=C(O)c1cc(Oc2ccc(C(F)(F)F)cc2Cl)ccc1[N+](=O)[O-]`, in experiment [6], the molecule was called inactive. For the same molecule, the Potency in experiment [7] was 562 µM (active); in [8] it was 316 µM (active).

For `O=C(Oc1ccc([N+](=O)[O-])cc1)N1CCN(Cc2cccc(Oc3ccccc3)c2)CC1`, the Potency entry in [1] and in experiment [2] was “inactive” in each case.

`CC(=O)Nc1ccc(OC[C@](C)(O)C(=O)Nc2ccc([N+](=O)[O-])c(C(F)(F)F)c2)cc1`: the Potency result in [1] and in experiment [2] was “inactive” in each case.

Turning to `O=C1C=CC[C@@H]2[C@H]3CCCN4CCC[C@@H](CN12)[C@@H]34`, in [1], the Potency result is “inactive”.

`CCN(CC)C(=O)c1ccc(C2=CC3(CCNCC3)Oc3cccc(O)c32)cc1`: the Potency entry in experiment [1] and in experiment [2] was “inactive” each time.

In the case of `O=C1C(I)=CC(=C(c2cc(I)c(O)c(I)c2)c2ccccc2C(=O)O)C=C1I`, the Potency in [4] is 2.82 µM (active); in experiment [5] it was 2.51 µM (active); in experiment [7], 50.1 µM (active); in experiment [8] it was 8.91 µM (active). For the same molecule, in experiment [6], the outcome was inactive.

In the case of `CCNC(=O)CC1N=C(c2ccc(Cl)cc2)c2cc(OC)ccc2-n2c(C)nnc21` (stereo not drawn), the Potency entry in [1] and in experiment [2] was “inactive” each time.

As for `O=C(N[C@H]1CN2CCC1CC2)c1ccc(Cl)cc1`, the Potency result in experiment [1] and in experiment [2] was “inactive” in each case. In [3], the call was inactive.

With `CCNC(=O)C[C@@H]1N=C(c2ccc(Cl)cc2)c2cc(OC)ccc2-n2c(C)nnc21`, the Potency result in experiment [1] is “inactive”.

`CC(C)N(CCNC(=O)CN1CCCC1=O)C(C)C`: the Potency entry in experiment [1] and in [2] was “inactive” throughout.

With `CCc1c(C(=O)C(N)=O)c2c(OCC(=O)O)cccc2n1Cc1ccccc1`, the Potency result in experiment [1] and in experiment [2] was “inactive” each time.

On to `CN(C)[C@@H]1C(=O)C(C(N)=O)=C(O)[C@@]2(O)C(=O)C3=C(O)c4c(O)cccc4[C@@](C)(O)[C@H]3[C@H](O)[C@@H]12`, for which, in [6], the call was inactive. Further, the Potency is 19.7 µM (active) and 7.82 µM (active) in experiment [5]; 158 µM (active) and 8.91 µM (active) in experiment [7]; 50.1 µM (active) and 2.51 µM (active) in experiment [8]. Besides, the Potency entry in [9] and in [10] was “inactive” in each case.

Consider `Cc1c(C(=O)Nc2cccc(C(F)(F)F)c2)cc(-c2ccccc2)n1CCCN1CCOCC1`, for which the Potency result in experiment [1] and in [2] was “inactive” in each case.

As to `CC1(N2CCC(n3c([C@@H]4CCCNC4)nc4ccccc43)CC2)CCCCCCC1`, the Potency result in experiment [1] and in [2] was “inactive” each time.

Consider `CC(=O)N(C)c1cccc(-c2ccnc3c(C(=O)c4cccs4)cnn23)c1`, for which the Potency entry in [1], in experiment [2], in [5], in [9] and in [10] was “inactive” each time.

Consider `O=C(O)CNC(=O)c1c(O)c2ccccc2n(Cc2ccccc2)c1=O`, for which the Potency in [1] was 12.6 µM (active); in [2] it was 11.2 µM (active).

With `CC(N[C@H]1C[C@H]1c1ccccc1)c1ccc2c(c1)OCCO2` (stereo partly drawn), in experiment [1], the Potency result was “inactive”.

As to `CC(=O)NCCc1c[nH]c2ccccc12`, the Potency entry in [1] and in [2] was “inactive” each time. Further, the outcome in experiment [3] was inactive.

Consider `Cc1[nH]nc2ccc(-c3cncc(OC[C@@H](N)Cc4c[nH]c5ccccc45)c3)cc12`, for which the Potency result in experiment [1] and in experiment [2] was “inactive” each time.

With `O=[N+]([O-])c1c(Cl)c(Cl)cc(Cl)c1Cl`, the Potency result in [4] and in experiment [5] was “inactive” each time.

`CCOC(=O)Nc1ccc(NCc2ccc(F)cc2)cc1N`: the Potency entry in experiment [1] and in [2] was “inactive” each time.

As for `O=C(N[C@@H](COc1ccc2[nH]c(=O)[nH]c2c1)c1ccccc1)c1cccn(Cc2ccc(F)c(F)c2)c1=O`, the Potency result in [1] and in experiment [2] was “inactive” in each case.

`Cc1ccccc1-n1c(Cn2cnc3c(N)ncnc32)nc2cccc(C)c2c1=O`: the Potency result in [1] and in [2] was “inactive” each time.

For the molecule `CC1=C(O)C(=O)C=C2C1=CC=C1[C@@]2(C)CC[C@@]2(C)[C@@H]3C[C@](C)(C(=O)O)CC[C@]3(C)CC[C@]12C`, the Potency in [5] is 5.53 µM (active) and 2.77 µM (active); in [7], 79.4 µM (active); in experiment [8], 28.2 µM (active); in [10], 18.5 µM (active) and 7.37 µM (active).

Turning to `CC(C)Oc1cccnc1N(C)C1CCN(Cc2ccccc2)CC1`, the Potency entry in experiment [5], in experiment [9] and in experiment [10] was “inactive” in each case.

`NC1CC1c1ccccc1` (stereo not drawn): the call in experiment [3] was inactive.

As for `C#CCOC(=O)C1=CCCN(C)C1`, in experiment [3], the outcome was inactive.

For the molecule `Oc1ccc2c3c1O[C@H]1c4[nH]c5c(c4C[C@@]4(O)[C@@H](C2)N(CC2CC2)CC[C@]314)C[C@@]1(O)[C@H]2Cc3ccc(O)c4c3[C@@]1(CCN2CC1CC1)[C@H]5O4`, in [3], the molecule was called inactive.

As to `C[C@@H](N)Cc1cnc[nH]1`, the molecule was classed as inactive in [3].

On to `CCCN(CCC)[C@@H]1CCc2ccc(O)cc2C1`, for which the outcome in [3] was inactive.

Consider `CN[C@@H]1C[C@@H](c2ccc(Cl)c(Cl)c2)c2ccccc21`, for which the result in [3] was inactive.
